± gives the standard deviation of the averaged measurements.
These compounds were tested on HCC1569 (assay: cell number relative to DMSO (% of DMSO); higher = more cells (less growth inhibition / toxicity)). Conditions: concentration: 10 µM; 24 h.
Procedure, shortened: (§1)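 H1.0 nuclear intensity or cell number is stated as percent of the plate control, based on the median of replicates, and HCC1569 values were smoothed for positional effects. These came from HCC1569 and TDF cells treated with compounds at 10 µM for 24 h at 37 °C in triplicate, then fixed in 3.7% formaldehyde and stained with a rabbit anti-H1.0 antibody, an AlexaFluor 647 secondary and DAPI.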
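Further: TDF denotes transformed human dermal fibroblasts of mesenchymal origin.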

Row | SMILES | cell number
1 | CC(C)N(CCC(=O)c1ccc2ccccc2c1)Cc1ccccc1.Cl | 96.2
2 | CCC(C)C(=O)OC1CCC=C2C=CC(C)C(CCC3CC(O)CC(=O)O3)C21 (stereo not given) [Mevastatin] | 100.8 ± 0.37
3 | CC1=C2C(=COC(C)C2C)C(=O)C(C(=O)O)=C1O (stereo not given) [Citrinin] | 104
4 | COc1cc(CCC(C)=O)ccc1O [Vannilylacetone] | 105
5 | CCn1cc(C(=O)O)c(=O)c2cc(F)c(N3CCNCC3)cc21 [Norfloxacin] | 100

The compounds below were run on TDF in the same assay as above. Conditions: concentration: 10 µM; 24 h.
Procedure, shortened: as §1

Row | SMILES | cell number
6 | Cl.Cl.OCCN1CCN(CCC=C2c3ccccc3Sc3ccc(C(F)(F)F)cc32)CC1 [cis-(Z)-Flupenthixol dihydrochloride] | 102
7 | CCC(C(=O)C(C)C(O)C(C)CCc1ccc(C)c(O)c1C(=O)[O-])C1OC(CC)(C2CCC(O)(CC)C(C)O2)CC1C.[Na+] (stereo not given) [Lasalocid A] | 88.5
8 | O=C(O)CNC(=O)C(=O)O [2-(carboxymethylamino)-2-oxoacetic acid] | 92.4
9 | COc1cc2nccc(Oc3ccc(NC(=O)Nc4ccc(F)cc4F)c(F)c3)c2cc1OC | 59.9
10 | COC1(C2=NCCN2)COc2ccccc2O1.Cl (stereo not given) | 108
11 | O=c1cc(N2CCOCC2)oc2c1ccc1ccccc12 [NU 7026 - 2-(4-Morpholinyl)-4H-naphthol[1,2-b]pyran-4-one] | 106
12 | CCCCCCCCCCCCCCCC(=O)C(F)(F)F | 108
13 | NC(=O)c1ccc(-c2nc(-c3ccc4c(c3)OCCO4)c(-c3ccccn3)[nH]2)cc1 [Casein Kinase I Inhibitor, D4476] | 97
14 | Cl.NCCS [Cysteamine hydrochloride] | 99.7
15 | CNCCC(Oc1ccccc1OC)c1ccccc1.Cl (stereo not given) [Nisoxetine.HCl] | 101
16 | CN(C)CCN1C(=O)c2ccccc2N(C)c2ccccc21 [Dibenzepine] | 112
17 | Cc1cccc(C)c1OCC(N)C(C)C.I (stereo not given) | 108
18 | OCC1OC(Oc2ccc(O)cc2)C(O)C(O)C1O (stereo not given) [Arbutin] | 101
19 | CNC1(C)C2CCC(C2)C1(C)C.Cl (stereo not given) [Mecamylamine hydrochloride] | 108
20 | CCCCCCC=CC=CCCCCCCCC(=O)O [9(Z), 11(Z)-octadecadienoic acid] | 108
21 | O=C(CCCN1CCC(O)(c2cccc(C(F)(F)F)c2)CC1)c1ccc(F)cc1 [Trifluperidol] | 95.7
22 | CCCCC=CCCCCCCCC(=O)O [9(E)-Tetradecenoic acid] | 106
23 | CCOc1ccc2ccc(=O)oc2c1 [7-ethoxy-2H-chromen-2-one] | 108
24 | O=C(O)CCCC(O)C=CC=CC=CC(O)CC=CCCCCCO (stereo not given) [20-Hydroxy-leukotriene B4] | 101
25 | c1ccc2c(Cc3c[nH]c4ccccc34)c[nH]c2c1 [Diindolylmethane] | 97.9 ± 2.8

Row | SMILES | cell number
26 | COc1cc2c(c(OC)c1OC)-c1c(cc3c(c1OC)OCO3)CC(C)C(C)(O)C2OC(=O)c1ccccc1 (stereo not given) [Schisantherin A] | 95
27 | CN(C)NN=C1N=CN=C1C(N)=O [Dacarbazine] | 102
28 | O=C(Nc1ccc(N2CCOCC2)c(S(=O)(=O)Nc2ccccc2Cl)c1)c1ccncc1 [Chk2 Inhibitor] | 110
29 | CSc1nc(N)c2ncn(C3OC(COP(=O)([O-])OP(=O)([O-])OP(=O)([O-])[O-])C(O)C3O)c2n1.[Na+].[Na+].[Na+].[Na+] (stereo not given) [2-Methylthioadenosine triphosphate tetrasodium] | 109
30 | CCOP(=O)(OCC)C(=Cc1cc(C(C)(C)C)c(O)c(C(C)(C)C)c1)P(=O)(OCC)OCC | 101
31 | C=C1C(=CC=C2CCCC3(C)C2CCC3C(C)C=CC(O)C2CC2)CC(O)CC1O (stereo not given) [Calcipotriene] | 109
32 | C[C@]12CCC(=O)C=C1CC[C@@H]1[C@@H]2[C@@H](O)C[C@@]2(C)[C@H]1CC[C@]2(O)C(=O)COC(=O)CCC(=O)[O-].[Na+] | 99.8
33 | CC(C)(C)c1nc2c3cc[nH]c(=O)c3c3cc(F)ccc3c2[nH]1 [JAK Inhibitor I] | 99.5
34 | O=C(O)c1cn(-c2ccc(F)cc2)c2cc(N3CCNCC3)c(F)cc2c1=O [Sarafloxacin] | 95.3
35 | N#CC(=Cc1ccc(O)c(O)c1)C(=O)NCc1ccccc1 [Tyrphostin AG 490] | 107
36 | CC(CS)C(=O)N1CCCC1C(=O)O (stereo not given) [Captopril] | 93.4 ± 4.1
37 | CCCN(CCC)C(=O)C(CCC(=O)O)NC(=O)c1ccccc1 (stereo not given) [Proglumide] | 112
38 | O=C(O)CCCC=CCC1C(O)CC(O)C1C=CC(O)COc1cccc(Cl)c1.[Na] (stereo not given) | 98.7
39 | CC(C)CCNC(=O)C(CC(C)C)NC(=O)C1OC1C(=O)O (stereo not given) | 96.1
40 | CC12CCC3c4ccc(O)cc4CCC3C1CC(O)C2O (stereo not given) [Estriol] | 97.8
41 | CC(C)N(CCC(=O)c1ccc2ccccc2c1)Cc1ccccc1.Cl | 92.5
42 | CCC(C)C(=O)OC1CCC=C2C=CC(C)C(CCC3CC(O)CC(=O)O3)C21 (stereo not given) [Mevastatin] | 87.1 ± 6.8
43 | CC1=C2C(=COC(C)C2C)C(=O)C(C(=O)O)=C1O (stereo not given) [Citrinin] | 102
44 | COc1cc(CCC(C)=O)ccc1O [Vannilylacetone] | 90.8
45 | CCn1cc(C(=O)O)c(=O)c2cc(F)c(N3CCNCC3)cc21 [Norfloxacin] | 108
